A selection: hits, their analogues and other compounds. The true share with any hit is near 10%.
Pf growth 96h = Primary qHTS for delayed death inhibitors of the malarial parasite plastid, 96 hour incubation; P. falciparum luciferase reporter growth, 96 h; Potency, µM (highest dose often 28.7 µM), without a hit: at the top dose activity change, negative = inhibition, actives largely listed as inhibitors; 6.9% of 320,000 active; active means well fitted inhibition curve with a large enough effect; inconclusive means small, poorly fitted or top-dose-only effect, or another doubt; inactive means no such curve, though single readings can be large or run the other way; further: on the % scale 0 is the no-effect control and ±100 the full control effect
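Two-generation exposure (96 h) targets delayed-death phenotype. Reporter parasites carrying integrated firefly luciferase, in red cells at 2% hematocrit and 0.05% parasitemia final, kept at 37 C, 5% CO2; luminescence loss indicates inhibition.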
NS1 inh = qHTS Assay for Inhibitors of Influenza NS1 Protein Function; Potency, µM (top dose mostly 46.1 µM), inactives show top-dose activity, positive = more growth; 0.4% of 270,000 active; AID 2326, 2010; further: actives are rising curves; nearly all actives have a fitted effect of over 50% in size
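Read-out: OD600 growth recovery of NS1-expressing budding yeast. Cells grown overnight at 30C in -URA glucose medium, washed, resuspended and diluted 1:100 in 2% galactose assay medium, pH 6.0. Same strain lacking NS1 served as positive control.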
Pf growth 48h = Primary qHTS for delayed death inhibitors of the malarial parasite plastid, 48 hour incubation. P. falciparum luciferase growth in erythrocytes, 48 h. Potency, µM (highest dose often 28.7 µM), inactives show at the top dose activity change, negative = inhibition, actives largely listed as inhibitors. 5.9% of 310,000 active. AID 504832, 2011; active means well fitted inhibition curve with a large enough effect; inconclusive means small, poorly fitted or top-dose-only effect, or another doubt; inactive means no such curve, though single readings can be large or run the other way; further: on the % scale 0 is the no-effect control and ±100 the full control effect
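Luciferase-expressing P. falciparum in infected erythrocytes (2% hematocrit, 0.1% parasitemia final) in RPMI 1640/0.5% Albumax were exposed to compound for 48 hours at 37 C, 5% CO2; growth read as luminescence.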
SARS PLpro yeast = qHTS of Yeast-based Assay for SARS-CoV PLP | 0.19% of 330,000 active | S. cerevisiae expressing SARS-CoV PLpro, growth rescue | Potency, µM (titrated, usually from 32.9 µM), for the others: top-dose activity, positive = growth rescue, most hits filed as activators | AID 485353, 2010; further: 0% is about no effect; nearly all actives have a fitted effect of over 55% in size
Active calls of the source: *; u = inconclusive; x = not tested or not shown. Unless noted, the call rests on the fitted dose curve. Potency means the concentration at half of the fitted maximal effect.

SMILES	Pf growth 96h	NS1 inh	Pf growth 48h	SARS PLpro yeast
C[C@H](OC(=O)NCc1ccc(C(F)(F)F)cc1)[C@@H]1O[C@@]2(C)CCC[C@@H]1O2	30.1%	x	11.5%	1.4%
CCOC(=O)N1CCN(C(=O)CCc2ccccc2)CC1	-12.8%	20.0%	-3.7%	2.3%
NC(=S)Nc1ccc(F)c(F)c1F	35.4%	-9.9%	2.62µM*	4.8%
CCN(CC)CCC(c1ccc(N(C)C)cc1)c1c(OC)cc(OC)c2c(-c3ccccc3)cc(=O)oc12 (stereo unspecified)	3.7µM*	-20.8%	8.28µM*	-1.2%
COc1ccc(-c2oc3ccc(-c4ccc(OC)nc4)cc3c2C#CC2(O)CCCCC2)cc1	5.86µM*	17.4%	u	11.9%
C(#Cc1ccc(C#CCN2CCCC2)cc1)CN1CCCC1	u	8.0%	-16.9%	-1.0%
CCc1nc(N2CCN(C(=S)NCCCOC)CC2)c2c3c(sc2n1)CCCC3	4.1%	-83.6%	u	-15.7%
Cc1ccc(NC(=O)C2COc3ccccc3O2)cc1S(=O)(=O)N1CCOCC1 (stereo unspecified)	u	x	u	-4.7%
CCc1c(C)sc(NC(=O)c2cc(-c3ccc(O)cc3)on2)c1C#N	-33.9%	7.5%	x	-6.5%
COc1ccc(-c2nc(Cn3c(SCc4ccc(F)cc4)nc4ccncc43)c(C)o2)cc1OC	u	10.1%	x	-3.0%
CCOC(=O)c1cc2c(=O)n3ccccc3nc2n(CCCOC)c1=NC(=O)c1ccncc1	u	6.0%	-18.8%	-0.9%
CC(=O)Nc1ccc(S(=O)(=O)/N=C2\C(=O)c3ccccc3C([O-])=C2n2cc[n+](-c3ccccn3)c2)cc1	4.65µM*	0.3%	1.47µM*	-1.1%
CC1=C(/C=C/C(C)=N\NC(=O)c2ccncc2)C(C)(C)CCC1	47.5%	-0.5%	13.1µM*	0.5%
CN=C(C)c1c(O)c2ccccc2oc1=O	26.2%	-186.6%	x	-17.7%
Cc1c(Cc2ccccc2)c(=O)oc2c(C)c(OCC(=O)Nc3ccc(C#N)cc3)ccc12	2.08µM*	4.7%	u	5.7%
CCOc1cc(/C=C2\SC(=N)N(c3nccs3)C2=O)ccc1OCCN1CCOCC1	4.15µM*	-14.7%	u	-7.1%
COc1cc2ncc(C(=O)c3ccccc3)c(N3CCN(Cc4ccccc4)CC3)c2cc1OC	u	5.9%	4.65µM*	-0.8%
CC(=O)Nc1ccc(S(=O)(=O)N(C)CC(=O)OCCOc2cccc(C)c2)cc1	31.0%	-0.7%	10.1%	-2.4%
Cc1ccc(OCC(=O)NCCNC(=O)c2ccncc2)cc1C	u	4.4%	-6.5%	0.9%
CN(C)CCNC(=O)COc1cccc(Cl)c1	u	2.9%	30.0%	-3.4%
CCOc1ccc(C(=O)N/N=C(\c2ccccc2)c2ccccn2)cc1	11.7µM*	-64.4%	13.1µM*	-38.4%
O=C(Nc1ccccc1Cl)C1CCCN(c2ncnc3c2nc2n3CCCCC2)C1 (stereo unspecified)	6.57µM*	-39.2%	u	0.4%
CS(=O)(=O)Cc1ccc(C(=O)NC2CCCc3ccccc32)cc1 (stereo unspecified)	34.1%	12.7%	27.6%	1.7%
CCN(CC(=O)Nc1cc(Cl)ccc1C)C(=O)c1oc2ccc(OC)cc2c1C	u	x	u	1.1%
CCC(C)N(C(=O)COC(=O)CNC(=O)c1sc2ccccc2c1Cl)C1CCS(=O)(=O)C1 (stereo unspecified)	-28.2%	0.1%	-5.3%	2.5%
SMILES	Pf growth 96h	NS1 inh	Pf growth 48h	SARS PLpro yeast
Cc1cccc2cc(CN(CCN3CCCC3)C(=O)NC3CCCCC3)c(=O)[nH]c12	u	2.1%	4.65µM*	-8.3%
O=C(Nc1cccc(Cl)c1)OC1CN2CCC1CC2 (stereo unspecified)	1.85µM*	1.9%	2.94µM*	-3.0%
O=C(Nc1ccccc1)c1ccc(N2CCN(c3ccccn3)CC2)c(S(=O)(=O)N2CCOCC2)c1	3.7µM*	-6.9%	x	-1.5%
Cc1cc2cc(CN(CCN3CCOCC3)C(=O)Nc3ccccc3F)c(=O)[nH]c2cc1C	x	-4.6%	9.28µM*	3.1%
O=C(NCC1CCCO1)C(c1ccc(N2CCOCC2)cc1)N(C(=O)Cn1nnc2ccccc21)c1ccccc1F (stereo unspecified)	50.1%	-3.7%	u	3.2%
CC(C)[C@@]1(c2ccccc2)ON(c2ccccc2C(F)(F)F)C1=O	u	x	1.65µM*	3.7%
CCN(CC)/C(Sc1ccccc1)=C(/C(Cl)=C(Cl)Cl)[N+](=O)[O-]	u	x	11.1%	-2.0%
Fc1ccc(N/N=C(/c2ccccc2)c2ccccn2)cc1	5.22µM*	2.2%	u	u
O=C(C1COc2ccccc2O1)N1CCN(c2ccccc2F)CC1 (stereo unspecified)	u	-3.6%	11.7µM*	-7.8%
Cc1cc(NC(=O)COC(=O)c2ccc([N+](=O)[O-])cc2Cl)no1	u	x	-14.0%	-1.2%
CS(=O)(=O)c1ccc(Cl)c(NC(=O)C2CCN(S(=O)(=O)c3cccs3)CC2)c1	u	x	u	6.3%
COc1cccc(NC(=O)CN2CCc3ccccc3C2)c1	-12.4%	-19.5%	-5.2%	-14.1%
Cc1ccc(S(=O)(=O)NCC(=O)N(CC(=O)NCc2ccco2)Cc2ccco2)cc1	13.1µM*	0.5%	3.4%	-1.1%
C[C@H](O)[C@@H](C(=O)N1CCN(C(=O)OC(C)(C)C)CC1)n1cc(CCCCNC(=O)OC(C)(C)C)nn1	9.4%	4.4%	-1.9%	0.4%
CCOC(=O)c1c(NC(=O)c2ccc(S(=O)(=O)N3CCOCC3)cc2)sc2c1CCN(C)C2	u	-18.6%	11.7µM*	6.0%
COC(=O)c1ccc(C23CC4(C2)[C@H](CN(Cc2ccc(C(F)(F)F)cc2)[C@@H]4c2ccccc2)C3c2ccccc2)cc1 (stereo partly specified)	u	10.4%	u	1.9%
COc1ccccc1OCCn1c(C)c(C=O)c2ccccc21	u	-7.1%	u	-1.8%
COc1ccccc1NS(=O)(=O)c1cc(NC(=O)c2cc(=O)[nH]c3ccccc23)ccc1N1CCOCC1	u	-4.4%	10.4µM*	0.4%
CCC1=C(OC(=O)N(CC)CC)N2C(=O)OC(=NCCc3c[nH]c4ccccc34)[C@]2(Cc2ccccc2)[C@H]2C1=CC[C@H]1C(=O)N(C)C(=O)[C@H]12	11.7µM*	-17.3%	10.4µM*	2.6%
COc1cccc(N2C(N)=NC(N)=NC2(C)C)c1	-18.7%	1.9%	0.131µM*	0.9%
CC(C)=CCC/C(C)=C/CCC(C)NCCN1CCNCC1 (stereo unspecified)	u	3.5%	13.1µM*	0.2%
O=C(NCC1CCCO1)C(c1ccco1)N(Cc1ccc(F)cc1)C(=O)CN1C(=O)c2ccccc2S1(=O)=O (stereo unspecified)	-7.5%	9.5%	-18.2%	-0.2%
c1csc(-c2cn3ccc4ccccc4c3n2)c1	105.2%	1.7%	0.262µM*	-0.9%
CCc1ccc(CC2S/C(=C(\C#N)C(C)=O)NC2=O)cc1 (stereo unspecified)	2.94µM*	-4.3%	u	-25.1%
Cn1c(SCC(=O)NC(=O)Nc2ccccc2)nnc1-c1ccncc1	-0.4%	1.1%	6.7%	1.0%
CC(C)[C@H](NC(=O)N1CCn2c1nc1ccccc12)C(=O)NCc1ccccc1Cl	u	-9.5%	-12.6%	-8.6%

Assay outcomes deposited in PubChem by National Center for Advancing Translational Sciences (NCATS).
